The values below come from PubChem BioAssay.

Active and inactive are the calls of the source.

Assay [1] is described as follows: E. coli DRC41 culture turbidity changes, primary screen, E. coli filamentation inducer project, strain DRC41, OD650, 48 h (AID 1152).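 Note: E. coli MC1000 strain DRC41 lacking acrAB efflux pump and sulA.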 The conditions noted are these: E. coli DRC41 (acrAB sulA), higher = more signal, called active from +8 up or from −8 down.
Assay [2] in a line: small-molecule binders of probe aLefty1, primary screen, biochemical, small-molecule microarray, 635/667 nm fluorescence (AID 1153).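 Note: score merges spot fluorescence with signal-to-noise ratio from the scanned slide images.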 The conditions noted are these: higher = more signal.
Assay [3] in a line: PSAC antagonists in infected red cells, primary screen, cell-based, P. falciparum Indochina, OD700, 1 h (AID 1154). The conditions noted are these: P. falciparum Indochina infected RBC osmotic lysis, higher = more signal, called active from +8 up or from −8 down.
Assay [4] is described as follows: PSAC antagonists in infected red cells, primary screen, cell-based, P. falciparum Indochina, OD700, 2 h (AID 1155).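 Note: lysis reports solute entry through the parasite surface anion channel PSAC; channel blockers reduce lysis of infected cells.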 The conditions noted are these: P. falciparum Indochina infected erythrocytes, osmotic lysis OD700; higher = more signal, called active from +8 up or from −8 down.
Assay [5] in a line: osmotic lysis modulators in infected erythrocytes, primary screen, PSAC antagonist project, cell-based, P. falciparum Indochina, OD700, 3 h (AID 1156). The conditions noted are these: higher = more signal, called active from +8 up or from −8 down.
Assay [6] is described as follows: PSAC antagonists in infected red cells, primary screen, cell-based, P. falciparum Indochina, OD700, 18 h (AID 1157). The conditions noted are these: P. falciparum Indochina infected erythrocytes, osmotic lysis OD700, 18 h; higher = more signal, called active from +8 up or from −8 down.
A short description of assay [7]: modulators of S6 phosphorylation in cells, primary screen, cell-based, A549, cytoblot, luminescence, serum-stimulated (AID 1158).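 Note: serum-stimulated A549 lung adenocarcinoma cells; signal is phosphorylated S6 detected by cytoblot immunostaining with HRP secondary.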 As to conditions: A549 phospho-S6 cytoblot, 5 h, higher = more signal.
Assay [8] concerns the target NADPH oxidase 2 (Homo sapiens) (UniProt P04839). Briefly: NOX2-dependent H2O2 signal modulators, primary screen, NOX inhibitor project, cell-based, HEK293-NOX2, PMA-stimulated, Amplex Red fluorescence (AID 1159). Note: test concentration not given here. As to conditions: 45 min, higher = more signal, called active from +8 up or from −8 down.
The target of assay [9] is NADPH oxidase 4 (Homo sapiens) (UniProt Q9NPH5). The assay is described as follows: NOX4-dependent H2O2 signal modulators, primary screen, NOX inhibitor project, cell-based, HEK293-NOX4, tetracycline-induced, Amplex Red fluorescence (AID 1160). As to conditions: 45 min, higher = more signal, called active from +8 up or from −8 down.
Chain of NADPH oxidase 4 (Homo sapiens) (Q9NPH5 whole entry, looked up): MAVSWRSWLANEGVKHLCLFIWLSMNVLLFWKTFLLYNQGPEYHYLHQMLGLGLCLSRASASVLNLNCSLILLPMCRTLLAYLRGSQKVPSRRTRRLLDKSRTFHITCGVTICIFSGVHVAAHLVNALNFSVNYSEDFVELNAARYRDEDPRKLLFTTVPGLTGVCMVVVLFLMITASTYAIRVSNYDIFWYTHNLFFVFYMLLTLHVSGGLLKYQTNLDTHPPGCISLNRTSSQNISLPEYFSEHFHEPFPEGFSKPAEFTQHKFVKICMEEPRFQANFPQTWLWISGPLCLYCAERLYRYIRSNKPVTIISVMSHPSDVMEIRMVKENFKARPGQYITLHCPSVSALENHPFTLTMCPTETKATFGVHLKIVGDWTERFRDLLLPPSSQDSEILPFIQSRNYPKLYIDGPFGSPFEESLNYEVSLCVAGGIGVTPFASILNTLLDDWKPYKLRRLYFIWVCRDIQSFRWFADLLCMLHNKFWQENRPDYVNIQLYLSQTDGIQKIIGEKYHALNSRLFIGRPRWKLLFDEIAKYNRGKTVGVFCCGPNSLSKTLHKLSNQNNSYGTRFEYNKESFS
Assay [10] addresses NADPH oxidase 5 (Homo sapiens) (UniProt Q96PH1). The assay is described as follows: NOX5-dependent H2O2 signal modulators, primary screen, NOX inhibitor project, cell-based, HEK293-NOX5, Amplex Red fluorescence (AID 1161). The conditions noted are these: HEK293-NOX5, ionomycin, 45 min, higher = more signal.
The nature of assay [11]: A549 cell viability effects, profiling panel, calcein-AM fluorescence, 48 h, basal (AID 1162). Note: test concentration not given here. The conditions noted are these: higher = more signal.
A short description of assay [12]: adipocyte viability effects, profiling panel, cell-based, 3T3-L1 adipocytes, calcein-AM fluorescence, 48 h, basal (AID 1163). Note: test concentration not given here. As to conditions: 3T3-L1 adipocytes viability, higher = more signal.
A short description of assay [13]: HepG2 cell viability effects, profiling panel, calcein-AM fluorescence, 48 h, basal (AID 1164). Note: test concentration not given here. The conditions noted are these: higher = more signal.
Assay [14] can be described thus: MM1S cell viability effects, profiling panel, calcein-AM fluorescence, 48 h, basal (AID 1165).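 Note: viability of MM1S multiple myeloma cells under basal unstimulated conditions; test concentration not given here.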 As to conditions: higher = more signal.
Assay [15] in a line: basal RPMI8226 viability, no added stimulus, profiling panel, cell-based, calcein-AM fluorescence, 48 h, PK04 Diversity Set (AID 1166).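 Note: cells grown under basal conditions without added stimulus; test concentration not given here.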 As to conditions: RPMI8226 myeloma viability, higher = more signal.
Assay [16] in a line: basal HepG2 mitochondrial membrane potential changes, profiling panel, cell-based, JC-1 fluorescence, 24 h, 100 nL compound (AID 1167). Note: test concentration not given here. The conditions noted are these: higher = more signal.
A short description of assay [17]: basal 3T3-L1 adipocyte mitochondrial potential changes, profiling panel, cell-based, JC-1 fluorescence, 3T3-L1 adipocytes, 24 h, 100 nL compound (AID 1168). Note: test concentration not given here. As to conditions: JC-1 mitochondrial fluorescence, higher = more signal, called active from +8 up or from −8 down.
Assay [18] can be described thus: basal RPMI8226 mitochondrial membrane potential changes, profiling panel, cell-based, JC-1 fluorescence, 24 h, 100 nL compound (AID 1169). Note: test concentration not given here. The conditions noted are these: RPMI8226 myeloma, JC-1 mitochondrial potential fluorescence, higher = more signal.
Assay [19] in a line: basal MM1S mitochondrial membrane potential changes, profiling panel, cell-based, JC-1 fluorescence, 24 h, 100 nL compound (AID 1170). Note: test concentration not given here. The conditions noted are these: higher = more signal.
Assay [20] is described as follows: A549 lung cancer cell viability effects, profiling panel, resazurin fluorescence, 24 h, PK04 Diversity Set (AID 1171). Note: test concentration not given here. As to conditions: higher = more signal, called active from +8 up or from −8 down. (In general: Resazurin is reduced to fluorescent resorufin, in cell work by metabolically active cells.)

Chain of NADPH oxidase 2 (Homo sapiens) (P04839 whole entry, looked up): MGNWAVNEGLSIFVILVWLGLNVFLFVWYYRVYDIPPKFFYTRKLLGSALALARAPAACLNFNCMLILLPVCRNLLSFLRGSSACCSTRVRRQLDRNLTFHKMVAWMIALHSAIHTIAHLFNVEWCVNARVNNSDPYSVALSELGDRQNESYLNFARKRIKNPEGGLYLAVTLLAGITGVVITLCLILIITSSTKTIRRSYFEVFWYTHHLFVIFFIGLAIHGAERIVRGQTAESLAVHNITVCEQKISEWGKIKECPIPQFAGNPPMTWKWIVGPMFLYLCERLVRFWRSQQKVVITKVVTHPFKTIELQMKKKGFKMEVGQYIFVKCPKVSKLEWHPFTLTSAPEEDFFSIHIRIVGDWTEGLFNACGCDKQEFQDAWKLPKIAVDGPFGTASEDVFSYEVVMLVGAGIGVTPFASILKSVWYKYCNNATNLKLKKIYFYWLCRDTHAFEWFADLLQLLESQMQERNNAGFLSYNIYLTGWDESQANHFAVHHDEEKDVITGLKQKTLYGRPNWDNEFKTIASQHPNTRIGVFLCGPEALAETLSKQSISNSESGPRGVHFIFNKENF
Chain of NADPH oxidase 5 (Homo sapiens) (Q96PH1 whole entry, looked up): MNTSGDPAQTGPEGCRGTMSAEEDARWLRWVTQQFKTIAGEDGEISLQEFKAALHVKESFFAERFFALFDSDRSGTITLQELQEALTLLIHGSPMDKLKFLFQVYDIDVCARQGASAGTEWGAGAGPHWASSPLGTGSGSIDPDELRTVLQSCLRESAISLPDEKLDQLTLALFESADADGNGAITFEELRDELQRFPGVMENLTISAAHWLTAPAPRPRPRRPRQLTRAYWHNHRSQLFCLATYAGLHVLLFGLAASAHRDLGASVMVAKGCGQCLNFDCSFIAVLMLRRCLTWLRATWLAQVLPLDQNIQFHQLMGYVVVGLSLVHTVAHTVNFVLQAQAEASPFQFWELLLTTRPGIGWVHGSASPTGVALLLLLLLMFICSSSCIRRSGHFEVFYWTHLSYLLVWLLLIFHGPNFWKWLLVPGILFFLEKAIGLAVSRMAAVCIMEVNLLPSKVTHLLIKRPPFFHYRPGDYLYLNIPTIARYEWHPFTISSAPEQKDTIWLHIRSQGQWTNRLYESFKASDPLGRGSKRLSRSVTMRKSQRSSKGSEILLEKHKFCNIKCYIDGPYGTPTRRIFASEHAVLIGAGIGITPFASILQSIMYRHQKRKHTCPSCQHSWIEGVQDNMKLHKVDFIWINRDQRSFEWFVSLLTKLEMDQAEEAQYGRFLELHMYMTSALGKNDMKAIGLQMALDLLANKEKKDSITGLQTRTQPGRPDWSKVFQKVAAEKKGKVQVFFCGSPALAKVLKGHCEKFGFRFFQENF

On to `CCCCC=C[C@@H](NC(=O)CCc1ccccc1)c1ccccc1`, for which the z-score in [1] was -2.27 (inactive); in [3], 1.36 (inactive); in assay [4], 0.592 (inactive); in assay [5], -0.985 (inactive); in assay [6] it was 1.28 (inactive); in assay [7], -0.0113. Further, the z-score in [8] was -0.753 (inactive); in assay [9], -0.487 (inactive); in [10] it was 0.736; in assay [11], -2.48; in [12], -0.346; in assay [13], -3.43. The z-score is -3.31 in [14]; -4.71 in assay [15]; -3.88 in assay [16]; -0.775 (inactive) in assay [17]; -0.85 in assay [18]; -1.74 in assay [19]. In addition, the z-score in assay [20] is -1.3 (inactive). Further, the composite z-score in assay [2] was found to be 0.396.

As to `O=C1NC(=O)C2C1C=CC(C(O)CCc1ccccc1)N2Nc1ccccn1` (stereo not given), the z-score in assay [1] was 0.0468 (inactive); in [3] it was -0.247 (inactive); in assay [4], -0.752 (inactive); in assay [5], -0.548 (inactive); in [6], -1.97 (inactive); in [7] it was 1. Besides, the z-score is -1.43 (inactive) in [8]; -3.34 (inactive) in [9]; -1.52 in assay [10]; -1.58 in assay [11]; 0.0058 in [12]; 1.23 in assay [13]. The z-score is 0.87 in assay [14]; 1.02 in assay [15]; -0.149 in assay [16]; -0.382 (inactive) in assay [17]; 0.282 in assay [18]; 0.228 in assay [19]. Further, in [20], the z-score was -1.72 (inactive). The same compound returned a composite z-score in assay [2] of 0.0844.

Turning to `COc1ccccc1CN1C(=O)c2ccccc2[C@](Cc2ccccc2I)(C(=O)NCCN2CCOCC2)[C@@H]1c1ccc(CO)cc1`, the z-score in assay [1] is 0.117 (inactive); in assay [3] it was 9.62 (active); in assay [4], 0.349 (inactive); in assay [5], -0.113 (inactive); in [6], -0.385 (inactive); in assay [7], 1.39. Moreover, the z-score was -1.81 (inactive) in assay [8]; 0.454 (inactive) in [9]; -0.824 in assay [10]; 0.0739 in assay [11]; 0.937 in assay [12]; 1.26 in assay [13]. Also, the z-score in assay [14] is -1.17; in assay [15], -2.74; in [16], 2.25; in assay [17], 0.833 (inactive); in assay [18], -0.673; in assay [19], -0.454. Moreover, the z-score in [20] was -1.83 (inactive). In assay [2], the composite z-score was -0.181.

In the case of `CCCC[C@H]1OB(O)C[C@H]2C1=C(COc1ccccc1)Cn1c(=O)n(-c3ccccc3)c(=O)n12`, the z-score in assay [1] was 0.4 (inactive); in assay [3] it was 2.14 (inactive); in assay [4], 0.0541 (inactive); in assay [5] it was 0.722 (inactive); in [6], 0.0113 (inactive); in assay [7] it was 0.279. Further, the z-score is -0.281 (inactive) in [8]; -0.216 (inactive) in assay [9]; 0.779 in assay [10]; -0.428 in assay [11]; 0.75 in assay [12]; -0.561 in assay [13]. Moreover, the z-score is -0.206 in [14]; -1.28 in [15]; -2.12 in [16]; 0.16 (inactive) in assay [17]; 0.268 in [18]; -0.958 in [19]. Moreover, the z-score in assay [20] is -0.412 (inactive). For the same compound, the composite z-score in assay [2] is -0.06.

With `CCOC(=O)C[C@H]1[C@H](OC(=O)Cc2ccc3c(c2)OCO3)[C@@H](NC(=O)c2ccccc2)c2cc(OCCCO)ccc2N1C(=O)c1ccc2ccccc2n1`, the z-score in assay [1] was 2.15 (inactive); in assay [3] it was 6.69 (inactive); in [4] it was -0.0918 (inactive); in assay [5] it was -1.04 (inactive); in assay [6], -1.23 (inactive); in assay [7] it was 0.873. The z-score in assay [8] is -0.357 (inactive); in assay [9] it was 1.16 (inactive); in assay [10], 0.27; in [11], 1.86; in [12], 1.08; in assay [13] it was 1.8. The z-score is -0.198 in [14]; -0.243 in [15]; 1.12 in assay [16]; 0.607 (inactive) in assay [17]; -0.156 in assay [18]; -0.178 in assay [19]. The z-score in assay [20] was -1.38 (inactive). The composite z-score in assay [2] came out at 0.031.

As to `CC(C)N1CC=CC23O[C@@H]4C=CCOC(=O)[C@@H]4[C@H]2C(=O)N(CCCCCCO)[C@@H]3C1=O` (stereo not given in full), the z-score in assay [1] was 0.864 (inactive); in [3], 0.855 (inactive); in assay [4], 0.619 (inactive); in assay [5] it was 0.343 (inactive); in [6], 0.65 (inactive); in assay [7], -0.0596. Also, the z-score in [8] was 0.936 (inactive); in assay [9], -0.482 (inactive); in [10], 1.26; in assay [11] it was 0.0698; in assay [12], 0.105; in [13], -0.684. Besides, the z-score is 1.17 in [14]; 0.255 in assay [15]; -0.202 in assay [16]; -0.109 (inactive) in assay [17]; 0.0854 in [18]; -0.249 in [19]. The z-score in assay [20] is 0.64 (inactive). In [2], this compound displayed a composite z-score of -0.184.

For `Cc1ccc(S[C@]2(C(=O)NCC(C)C)CC(=O)N(C3CCCCC3)[C@@H]2c2ccc(CO)cc2I)cc1`, the z-score in assay [1] is 0.256 (inactive); in [3] it was 4.6 (inactive); in [4], 0.61 (inactive); in assay [5], 0.796 (inactive); in assay [6], 0.597 (inactive); in assay [7], 0.212. The z-score in assay [8] is 1.54 (inactive); in [9], -1.02 (inactive); in [10], -2.07; in assay [11], -0.62; in assay [12], -0.395; in assay [13], -0.885. Also, the z-score was -3.28 in assay [14]; -3.46 in assay [15]; 0.752 in assay [16]; 0.49 (inactive) in assay [17]; -0.947 in assay [18]; 0.0655 in assay [19]. The z-score in assay [20] was 1.3 (inactive). Further, the composite z-score in assay [2] turned out to be 0.568.

Consider `Cc1ccc(C(C)CC(O)C2C=CC3C(=O)N(Cc4ccccc4)C(=O)C3N2n2cnnc2)o1` (stereo not given), for which the z-score in assay [1] is -1.44 (inactive); in assay [3], 2.31 (inactive); in assay [4] it was 0.793 (inactive); in [5], 0.809 (inactive); in assay [6], 0.709 (inactive); in [7], -0.63. For the same compound, the z-score is -0.168 (inactive) in [8]; -1.78 (inactive) in assay [9]; -2.17 in [10]; -0.732 in assay [11]; -0.126 in assay [12]; -0.705 in [13]. In addition, the z-score in assay [14] was -0.427; in assay [15], -1.63; in assay [16], -0.254; in assay [17], -1.24 (inactive); in assay [18] it was -0.168; in assay [19], 1.24. In addition, the z-score in assay [20] was -1.34 (inactive). In addition, the composite z-score in [2] was 1.21.

Consider `C=CC[C@]1(C(=O)N(C)C)N=C(c2ccc(OCCCO)cc2)O[C@H]1c1ccccc1`, for which the z-score in [1] was 1.17 (inactive); in assay [3], 28.3 (active); in assay [4] it was 17.7 (active); in assay [5] it was 3.55 (inactive); in assay [6], 1.46 (inactive); in assay [7], 1.41. The z-score in assay [8] was -2.39 (inactive); in assay [9] it was -0.252 (inactive); in [10], -4.75; in assay [11], 0.203; in [12] it was 1.17; in assay [13], -0.308. The z-score in assay [14] was -0.27; in assay [15], -1.19; in assay [16], 1.5; in [17] it was 0.644 (inactive); in assay [18] it was -0.741; in assay [19], -1.33. In addition, the z-score in assay [20] is 1.32 (inactive). For the same compound, in [2], the composite z-score worked out at 0.325.
